Only some compounds are listed: those with a hit (about 8% of all), similar ones and a draw of the others.
HT1080 IDH1KD tx = HT-1080 IDH1 knockdown cell toxicity (counter line); 2% of 360,000 active; Potency, µM (titrated, usually from 46.1 µM), inactives show at the highest dose activity, negative = toxicity, most hits filed as cytotoxic; HT-1080 IDH1 knockdown viability, ATP luminescence, 48 h; AID 686971;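 further: 0% = DMSO wells and -100% = cell-free medium wells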
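In this qHTS, HT-1080 cells depleted of IDH1 are exposed for 48 h at 37 °C to compound titrations. Toxicity is scored from CellTiter-Glo luminescence, with DMSO as full viability and medium alone as none.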
KB-V1 cytotox = kills drug-selected multidrug resistant KB-V1 cells. KB-V1 MDR cells viability, CellTiter-Glo, 72 h. Potency, µM (titrated, usually from 46.1 µM), most hits filed as cytotoxic. 3.4% of 400,000 active. AID 1347076; further: on the % scale 0 is the no-effect control and ±100 the full control effect; nearly all actives have a fitted effect of over 60% in size
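KB-V1 MDR subline cells in DMEM (phenol-red free, 10% FBS) exposed to compounds in qHTS concentration series for 72 h at 37 degrees C. Viability read by CellTiter-Glo luminescence; concentration-effect curves fitted after normalization and correction.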
KB-3-1 tox = KB-3-1 parental cell cytotoxicity. KB-3-1 viability, CellTiter-Glo ATP luminescence, 72 h. Potency, µM (series often up to 46.1 µM), most hits filed as cytotoxic. 1.4% of 400,000 active; further: on the % scale 0 is the no-effect control and ±100 the full control effect; nearly all actives have a fitted effect of over 60% in size
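Screening of KB-3-1 cells (DMEM, 10% FBS, phenol-red free) ran from lowest to highest compound concentration; after 72 h at 37 °C viability was read luminescently and curves fitted.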
SW480 rerep = inducers of DNA re-replication in SW480 colon cancer cells | 1.8% of 340,000 active | SW480 DNA re-replication, Hoechst DNA content imaging, 48 h | AID 624297 | Potency, µM (highest dose often 46.1 µM), inactives show at the top dose re-replication activation, actives largely listed as activators; further: % of control where 0% means no effect; nearly all actives have a fitted effect of over 55% in size
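Treated cells incubate 48 hr (37 C, 5% CO2), are stained 40 min with Hoechst, and nuclear fluorescence is enumerated; a rise in nuclei with high DNA signal marks re-replication.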
HT1080-NT tox = kills 2HG-producing HT-1080-NT fibrosarcoma cells; HT-1080-NT fibrosarcoma viability, CellTiter-Glo ATP luminescence, 48 h; Potency, µM (titrated, usually from 46.1 µM), inactives show at the highest dose activity, negative = less viability, most hits filed as cytotoxic; 1.6% of 360,000 active;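 further: NT is the 2HG producing partner of a matched IDH1 knockdown line; 0% = DMSO-treated cells and -100% = media-only wells without cells; nearly all actives have a fitted effect of over 55% in size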
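Compounds were tested in concentration-response format on HT-1080-NT cells for 48 hours at 37 degrees C. Cell viability came from CellTiter-Glo luminescence; curves were classified by r2, response magnitude and activity.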
MCF10A rereplic = DNA re-replication induction in MCF 10a cells | MCF 10A DNA re-replication, Hoechst nuclear intensity, 48 h | Potency, µM (top dose mostly 46.1 µM), for inactives: top-dose activity, positive = re-replication, most hits filed as activators | 2.9% of 350,000 active; further: % of control where 0% means no effect; nearly all actives have a fitted effect of over 50% in size
The depositor's hits bear a star; [ ] = dose if it differs, or a comment. The call rests on the fitted dose curve; in most records, active means well fitted curve in the direction sought with a large enough effect; inconclusive means small, poorly fitted or top-dose-only effect, or another doubt; inactive means no such curve, though single readings can be large; an effect the other way counts as inactive or inconclusive. Potency means the concentration at half of the fitted maximal effect.

`COc1cc(-c2noc(CCC(=O)Nc3cc(C)ccc3C)n2)cc(OC)c1OC` gave KB-V1 cytotox inactive and KB-3-1 tox inactive.
`CCOc1cccc2sc(N(CCCN(C)C)C(=O)c3ccc(C(=O)c4ccccc4)cc3)nc12` gave HT1080 IDH1KD tx inconclusive, KB-V1 cytotox inactive, KB-3-1 tox inactive, SW480 rerep inconclusive, HT1080-NT tox 25.9µM* and MCF10A rereplic 4.7%.
For Cc1ccc2[nH]c3c(c2c1)CCC3=O the results were HT1080 IDH1KD tx -14.6%, KB-V1 cytotox inconclusive, KB-3-1 tox inactive, SW480 rerep -10.2%, HT1080-NT tox 0.0% and MCF10A rereplic -7.3%.
O=C(N/N=C/c1ccc(F)cc1)c1cc(-c2ccccn2)nc2ccccc12 was read as HT1080 IDH1KD tx -8.0%, KB-V1 cytotox inactive, KB-3-1 tox inactive, SW480 rerep -1.1%, HT1080-NT tox -2.3% and MCF10A rereplic inconclusive.
Screening Cc1cccc(N(C)C(=O)CCNS(=O)(=O)c2ccc3c(c2)CCN3C(=O)C2CC2)c1 returned KB-V1 cytotox inactive and KB-3-1 tox inactive.
Screening FC(F)(F)c1cnc(N2CCCN(C(=S)Nc3ccccc3)CC2)c(Cl)c1 returned HT1080 IDH1KD tx 23.1µM*, KB-V1 cytotox inconclusive, KB-3-1 tox inactive, SW480 rerep inconclusive, HT1080-NT tox inconclusive and MCF10A rereplic inconclusive.
For Cc1c(C(=O)NCc2ccc3c(c2)OCCO3)sc(=O)n1Cc1ccc2c(c1)OCO2 the results were HT1080 IDH1KD tx 1.8%, KB-V1 cytotox inconclusive, KB-3-1 tox inactive and HT1080-NT tox -16.3%.
`CCCC(=O)Nc1ccc(C(=O)NNC(=S)NC(=O)c2cccs2)cc1` gave HT1080 IDH1KD tx inconclusive, KB-V1 cytotox inconclusive, KB-3-1 tox inactive, SW480 rerep -3.2%, HT1080-NT tox inconclusive and MCF10A rereplic inconclusive.
For COc1ccc(/C=N/NC(=O)c2nc(Cl)c(Cl)c(N)c2Cl)cc1COc1ccc(F)cc1F the results were HT1080 IDH1KD tx -12.3%[9.24 µM], KB-V1 cytotox inactive, KB-3-1 tox inactive, SW480 rerep inconclusive, HT1080-NT tox inconclusive and MCF10A rereplic 14.6µM*.
Screening COc1ccc2cc(CNc3ccc(OC)c(OC)c3)c(=O)n(CC(=O)Nc3ccc(C)cc3)c2c1 returned KB-V1 cytotox inactive and KB-3-1 tox inactive.
Cc1nonc1OCC(C)(COc1nonc1C)NC(=O)c1ccc(Cl)cc1 was read as HT1080 IDH1KD tx -28.0%, KB-V1 cytotox 4.11µM*, KB-3-1 tox inconclusive, SW480 rerep 0.4%, HT1080-NT tox inconclusive and MCF10A rereplic -0.8%.
For COc1ccc(CN(C)C(=O)C23CC4CC(CC(C4)C2)C3)c(OC)c1 the results were HT1080 IDH1KD tx -20.8%, KB-V1 cytotox inconclusive, KB-3-1 tox inconclusive, SW480 rerep inconclusive, HT1080-NT tox -24.1% and MCF10A rereplic 13µM*.
Screening COC(=O)c1ccccc1NC(=O)c1cn2c3c(ccc(Cl)c3c1=O)OC(C)C2 (centres undefined) returned KB-V1 cytotox inactive and KB-3-1 tox inactive.
For Cc1ccc[n+](C(C)C(=O)Nc2ccc(C)c(C)c2)c1 (centres undefined) the results were HT1080 IDH1KD tx -12.3%, KB-V1 cytotox inactive, KB-3-1 tox inactive, SW480 rerep -26.6%, HT1080-NT tox 2.3% and MCF10A rereplic 0.231µM*.
Screening CCCCSc1nc(-c2ccc(OC)cc2)ccc1C#N returned KB-V1 cytotox inconclusive and KB-3-1 tox inactive.
COc1ccc(/C=N/NC(=O)c2ccc(OC)c(OC)c2)cc1COc1c(F)c(F)c(F)c(F)c1F was read as HT1080 IDH1KD tx inconclusive, KB-V1 cytotox inactive, KB-3-1 tox inactive, SW480 rerep -5.0%, HT1080-NT tox -3.1% and MCF10A rereplic 6.5%.
`Oc1ccc(CCNc2c3ccccc3nc3ccccc23)cc1O` gave HT1080 IDH1KD tx inconclusive, KB-V1 cytotox inactive, KB-3-1 tox 18.4µM*, SW480 rerep inconclusive, HT1080-NT tox 23.1µM* and MCF10A rereplic inconclusive.
For CCOCCCn1c(=NC(=O)c2cccs2)c(C#N)cc2c(=O)n3ccccc3nc21 the results were HT1080 IDH1KD tx 0.8%, KB-V1 cytotox inactive, KB-3-1 tox inactive, SW480 rerep 11.6µM*, HT1080-NT tox 15.9% and MCF10A rereplic inconclusive.
`CSc1ccccc1NC(=O)CN(c1ccccc1Br)S(C)(=O)=O` gave HT1080 IDH1KD tx 7.9%, KB-V1 cytotox 14.6µM*, KB-3-1 tox inactive, SW480 rerep 8.8%, HT1080-NT tox 9.6% and MCF10A rereplic -0.7%.
CC(C)(c1ccccc1)c1ccc(OCC(O)CN2CCCC2)cc1 (centres undefined) was read as HT1080 IDH1KD tx inconclusive, KB-V1 cytotox inactive, KB-3-1 tox inconclusive, SW480 rerep 16.4µM*, HT1080-NT tox inconclusive and MCF10A rereplic inconclusive.
Screening Cc1cc(Br)c(S(=O)(=O)n2nnc3ccccc32)cc1C returned HT1080 IDH1KD tx 3.6%[9.24 µM], KB-V1 cytotox inactive, KB-3-1 tox inactive, SW480 rerep inconclusive, HT1080-NT tox -0.1% and MCF10A rereplic 10.3µM*.
CC12CCC(=O)C=C1CCC1C2C(O)CC2(C)C(c3csc(N)n3)CCC12 (centres undefined) was read as HT1080 IDH1KD tx inconclusive, KB-V1 cytotox inconclusive, KB-3-1 tox inactive, SW480 rerep 5.7%, HT1080-NT tox 6.51µM* and MCF10A rereplic inconclusive.
Screening COc1ccc(S(=O)(=O)N2CCCCC2)cc1NC(=O)CSc1ncnc2ccccc12 returned HT1080 IDH1KD tx -10.0%, KB-V1 cytotox 20.6µM*, KB-3-1 tox inactive, SW480 rerep 20.6%, HT1080-NT tox -10.2% and MCF10A rereplic 18.1%.

High-throughput results: PubChem, National Center for Advancing Translational Sciences (NCATS)
